# Assay results from the supplement of paper PMC11732987, “Enantioselective OTUD7B fragment discovery through chemoproteomics screening and high-throughput optimisation” (Communications Chemistry, 2025).
# Unmarked numbers belong to inactive results.
# Assays:
# Assay in all cases: log2 ratio of Biotin-Ahx-Ub-VS probe labelling (fragment/DMSO); higher = less target engagement (more negative = stronger competition), active = hit call of the paper (q ≤ 0.05, log2 ratio ≤ -1)
# Conditions in all cases: compound concentration: 200 uM; treatment time: 3 h
# [1] = molecular target: T1, OTUD6B (UniProt Q8N6M0)
# T1 sequence (whole entry): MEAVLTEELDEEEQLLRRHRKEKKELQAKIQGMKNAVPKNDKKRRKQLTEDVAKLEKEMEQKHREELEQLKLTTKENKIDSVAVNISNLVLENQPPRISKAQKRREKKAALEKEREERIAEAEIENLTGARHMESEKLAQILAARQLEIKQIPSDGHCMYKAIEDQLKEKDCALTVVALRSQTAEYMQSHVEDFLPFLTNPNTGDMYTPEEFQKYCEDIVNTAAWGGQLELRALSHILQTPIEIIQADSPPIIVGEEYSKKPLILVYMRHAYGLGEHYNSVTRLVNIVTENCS
# Outline: (§1)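 HEK293T lysate, 495 µg per sample in Tris/CHAPS/IGEPAL buffer with protease inhibitors, was treated in triplicate with fragment at 200 µM or vehicle for 3 h and then with Biotin-Ahx-Ub-VS at 0.5 µM final for 1 h. Labelled DUBs were NeutrAvidin-enriched, digested with LysC and trypsin, and run by diaPASEF LC-MS/MS. Spectronaut label-free quantities were global-median-normalised, and values are average log2 fragment/vehicle ratios by unpaired t-test on proteins with ≥2 unique peptides.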
# [2] = molecular target: T2, OTUD7B (UniProt Q6GQQ9)
# T2 sequence (whole entry): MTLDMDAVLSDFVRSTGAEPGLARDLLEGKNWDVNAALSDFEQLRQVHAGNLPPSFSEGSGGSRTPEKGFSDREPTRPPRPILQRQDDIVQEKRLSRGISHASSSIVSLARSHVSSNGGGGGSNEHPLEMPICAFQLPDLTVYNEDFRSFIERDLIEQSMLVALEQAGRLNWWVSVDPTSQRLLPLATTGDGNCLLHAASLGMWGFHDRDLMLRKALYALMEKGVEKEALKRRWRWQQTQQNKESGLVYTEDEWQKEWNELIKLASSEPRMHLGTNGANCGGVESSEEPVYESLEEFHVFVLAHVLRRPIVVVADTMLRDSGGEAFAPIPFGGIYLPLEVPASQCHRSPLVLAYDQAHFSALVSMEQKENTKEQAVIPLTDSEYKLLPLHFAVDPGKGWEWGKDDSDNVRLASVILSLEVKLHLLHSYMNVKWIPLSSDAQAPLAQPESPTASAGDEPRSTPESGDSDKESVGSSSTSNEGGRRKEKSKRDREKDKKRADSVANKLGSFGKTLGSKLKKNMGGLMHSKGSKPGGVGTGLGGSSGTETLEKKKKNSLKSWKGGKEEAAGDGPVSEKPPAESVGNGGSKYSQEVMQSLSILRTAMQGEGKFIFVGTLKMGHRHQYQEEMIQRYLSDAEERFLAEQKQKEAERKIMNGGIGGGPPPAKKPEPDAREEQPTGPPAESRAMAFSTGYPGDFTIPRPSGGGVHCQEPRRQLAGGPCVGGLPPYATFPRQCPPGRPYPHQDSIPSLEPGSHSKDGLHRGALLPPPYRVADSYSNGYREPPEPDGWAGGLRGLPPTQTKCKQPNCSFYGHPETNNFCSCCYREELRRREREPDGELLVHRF
# Outline: as §1
# [3] = molecular target: PRPF8 (UniProt Q6P2Q9)
# Outline: as §1
# [4] = molecular target: T3, PSMD7 (UniProt P51665)
# T3 sequence (whole entry): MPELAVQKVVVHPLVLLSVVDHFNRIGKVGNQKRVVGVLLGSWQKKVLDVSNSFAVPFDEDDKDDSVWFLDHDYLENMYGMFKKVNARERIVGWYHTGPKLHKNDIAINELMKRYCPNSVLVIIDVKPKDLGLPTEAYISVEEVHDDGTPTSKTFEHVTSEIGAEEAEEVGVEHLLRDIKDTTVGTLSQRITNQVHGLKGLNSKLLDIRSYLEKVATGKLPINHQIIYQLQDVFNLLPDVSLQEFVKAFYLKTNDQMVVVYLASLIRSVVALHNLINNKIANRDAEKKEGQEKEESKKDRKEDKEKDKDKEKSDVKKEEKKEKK
# Outline: as §1
# [5] = molecular target: UCHL1 (UniProt P09936)
# Chain of UCHL1 (P09936 whole entry, looked up): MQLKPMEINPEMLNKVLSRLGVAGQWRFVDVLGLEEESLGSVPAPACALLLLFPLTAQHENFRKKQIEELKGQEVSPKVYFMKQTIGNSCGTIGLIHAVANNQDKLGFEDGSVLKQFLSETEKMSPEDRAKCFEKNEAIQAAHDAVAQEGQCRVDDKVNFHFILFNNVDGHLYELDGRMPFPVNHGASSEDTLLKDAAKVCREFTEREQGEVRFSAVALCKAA
# Outline: as §1
# [6] = molecular target: T4, UCHL3 (UniProt P15374)
# T4 sequence (whole entry): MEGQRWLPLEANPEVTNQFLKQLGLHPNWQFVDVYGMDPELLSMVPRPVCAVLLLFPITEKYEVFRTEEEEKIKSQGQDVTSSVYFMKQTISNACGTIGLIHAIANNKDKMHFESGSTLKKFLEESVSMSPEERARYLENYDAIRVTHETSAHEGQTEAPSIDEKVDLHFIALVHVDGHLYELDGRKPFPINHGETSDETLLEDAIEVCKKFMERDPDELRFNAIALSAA
# Outline: as §1
# [7] = molecular target: T5, UCHL5 (UniProt Q9Y5K5)
# T5 sequence (whole entry): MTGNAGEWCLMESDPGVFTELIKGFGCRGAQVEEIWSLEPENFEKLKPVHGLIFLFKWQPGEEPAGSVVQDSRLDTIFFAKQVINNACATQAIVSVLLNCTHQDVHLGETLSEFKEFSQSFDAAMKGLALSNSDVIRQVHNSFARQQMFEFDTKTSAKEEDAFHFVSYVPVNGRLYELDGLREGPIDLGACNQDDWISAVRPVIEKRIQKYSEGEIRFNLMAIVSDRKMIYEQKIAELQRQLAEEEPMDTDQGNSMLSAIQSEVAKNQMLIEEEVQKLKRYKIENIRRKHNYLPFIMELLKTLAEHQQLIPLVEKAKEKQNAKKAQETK
# Outline: as §1
# [8] = molecular target: USP10 (UniProt Q14694)
# Chain of USP10 (Q14694 whole entry): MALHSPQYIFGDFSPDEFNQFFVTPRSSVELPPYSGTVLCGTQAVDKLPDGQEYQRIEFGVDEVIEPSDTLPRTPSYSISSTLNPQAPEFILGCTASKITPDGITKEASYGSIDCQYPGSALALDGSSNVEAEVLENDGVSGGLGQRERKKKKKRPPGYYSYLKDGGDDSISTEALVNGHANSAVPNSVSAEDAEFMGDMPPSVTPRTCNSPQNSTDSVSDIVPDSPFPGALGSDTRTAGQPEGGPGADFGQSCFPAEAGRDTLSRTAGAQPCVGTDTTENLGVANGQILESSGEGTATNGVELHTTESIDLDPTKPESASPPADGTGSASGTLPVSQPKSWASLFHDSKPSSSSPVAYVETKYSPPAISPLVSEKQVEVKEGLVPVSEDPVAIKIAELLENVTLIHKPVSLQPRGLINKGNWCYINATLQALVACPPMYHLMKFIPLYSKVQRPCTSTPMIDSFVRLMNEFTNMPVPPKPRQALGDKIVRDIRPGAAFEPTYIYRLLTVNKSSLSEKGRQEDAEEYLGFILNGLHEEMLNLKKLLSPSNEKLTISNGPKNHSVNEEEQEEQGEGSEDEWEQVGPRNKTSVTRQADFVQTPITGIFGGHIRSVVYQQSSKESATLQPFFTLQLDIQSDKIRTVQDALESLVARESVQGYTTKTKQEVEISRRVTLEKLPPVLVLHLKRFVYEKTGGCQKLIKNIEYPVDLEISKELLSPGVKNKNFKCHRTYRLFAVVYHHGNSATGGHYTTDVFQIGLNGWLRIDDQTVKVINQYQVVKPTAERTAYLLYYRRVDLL
# Outline: as §1
# [9] = molecular target: T6, USP15 (UniProt Q9Y4E8)
# T6 sequence (whole entry): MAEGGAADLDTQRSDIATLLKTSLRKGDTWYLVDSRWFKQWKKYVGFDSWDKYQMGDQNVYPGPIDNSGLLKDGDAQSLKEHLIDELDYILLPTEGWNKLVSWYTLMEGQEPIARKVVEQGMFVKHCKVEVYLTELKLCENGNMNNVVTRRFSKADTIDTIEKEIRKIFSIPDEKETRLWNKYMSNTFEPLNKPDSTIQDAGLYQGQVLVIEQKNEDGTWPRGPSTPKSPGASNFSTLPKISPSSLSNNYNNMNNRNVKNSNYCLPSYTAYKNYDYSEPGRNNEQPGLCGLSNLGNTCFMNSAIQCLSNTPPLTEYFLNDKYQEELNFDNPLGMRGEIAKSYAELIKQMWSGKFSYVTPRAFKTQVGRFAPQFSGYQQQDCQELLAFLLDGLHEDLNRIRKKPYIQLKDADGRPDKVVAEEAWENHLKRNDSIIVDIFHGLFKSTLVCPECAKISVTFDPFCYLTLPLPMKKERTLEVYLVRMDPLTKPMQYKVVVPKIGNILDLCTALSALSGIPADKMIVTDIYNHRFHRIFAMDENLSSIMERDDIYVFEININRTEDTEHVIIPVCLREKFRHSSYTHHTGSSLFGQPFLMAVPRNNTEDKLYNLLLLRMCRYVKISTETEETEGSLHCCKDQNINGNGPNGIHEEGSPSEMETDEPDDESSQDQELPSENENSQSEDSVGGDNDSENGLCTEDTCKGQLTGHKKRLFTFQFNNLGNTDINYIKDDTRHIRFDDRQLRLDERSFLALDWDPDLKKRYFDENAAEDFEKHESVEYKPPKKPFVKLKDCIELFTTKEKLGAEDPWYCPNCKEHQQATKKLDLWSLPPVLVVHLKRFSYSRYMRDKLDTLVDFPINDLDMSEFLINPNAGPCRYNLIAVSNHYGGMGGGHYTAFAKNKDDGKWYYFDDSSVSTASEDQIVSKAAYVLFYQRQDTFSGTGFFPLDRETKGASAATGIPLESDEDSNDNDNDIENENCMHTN
# Outline: as §1
# [10] = molecular target: USP16 (UniProt Q9Y5T5)
# Chain of USP16 (Q9Y5T5 whole entry, looked up): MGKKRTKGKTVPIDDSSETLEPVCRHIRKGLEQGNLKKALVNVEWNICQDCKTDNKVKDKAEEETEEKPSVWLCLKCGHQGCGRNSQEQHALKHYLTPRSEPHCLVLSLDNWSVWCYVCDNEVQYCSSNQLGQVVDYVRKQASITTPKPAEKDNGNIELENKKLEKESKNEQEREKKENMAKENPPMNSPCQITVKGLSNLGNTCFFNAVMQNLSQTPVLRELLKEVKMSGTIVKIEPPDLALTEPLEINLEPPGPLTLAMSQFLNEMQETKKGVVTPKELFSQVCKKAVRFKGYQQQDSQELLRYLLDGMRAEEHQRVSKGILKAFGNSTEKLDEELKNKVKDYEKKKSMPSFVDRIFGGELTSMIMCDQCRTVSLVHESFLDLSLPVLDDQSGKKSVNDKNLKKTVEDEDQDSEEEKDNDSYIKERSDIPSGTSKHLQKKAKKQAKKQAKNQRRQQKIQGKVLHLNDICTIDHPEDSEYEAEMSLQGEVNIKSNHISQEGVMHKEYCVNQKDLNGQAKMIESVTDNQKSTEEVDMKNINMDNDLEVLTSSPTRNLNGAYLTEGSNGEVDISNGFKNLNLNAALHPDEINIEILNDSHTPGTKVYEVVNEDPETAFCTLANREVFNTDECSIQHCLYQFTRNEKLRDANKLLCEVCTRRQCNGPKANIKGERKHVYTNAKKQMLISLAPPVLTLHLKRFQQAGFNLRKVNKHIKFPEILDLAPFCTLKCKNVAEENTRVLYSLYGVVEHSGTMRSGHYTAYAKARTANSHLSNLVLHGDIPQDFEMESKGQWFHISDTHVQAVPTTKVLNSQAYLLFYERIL
# Outline: as §1
compound,measurement,setting,value
O=C(CCl)NC1CCCCNC1=O (stereo not given),log2 ratio of Biotin-Ahx-Ub-VS probe labelling,[1],-0.522
same,log2 ratio of Biotin-Ahx-Ub-VS probe labelling,[2],-0.212
same,log2 ratio of Biotin-Ahx-Ub-VS probe labelling,[3],-0.0633
same,log2 ratio of Biotin-Ahx-Ub-VS probe labelling,[4],-0.0971
same,log2 ratio of Biotin-Ahx-Ub-VS probe labelling,[5],-1.46 (active)
same,log2 ratio of Biotin-Ahx-Ub-VS probe labelling,[6],0.241
same,log2 ratio of Biotin-Ahx-Ub-VS probe labelling,[7],-0.137
same,log2 ratio of Biotin-Ahx-Ub-VS probe labelling,[8],-0.269
same,log2 ratio of Biotin-Ahx-Ub-VS probe labelling,[9],-0.252
same,log2 ratio of Biotin-Ahx-Ub-VS probe labelling,[10],-0.792
